An excerpt weighted towards active compounds, which were near 1.3% of everything screened.
SRC1 inh: inhibitors of human steroid receptor coactivator 1 (SRC1); Q15788; AID 588354; 360,000 tested, 0.12% active; inhibition, % at 3.6 µM; HEK293 GAL4-SRC1 luciferase reporter, luminescence;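 active = inhibition above the campaign mean plus 3 SD, with each screening campaign given its own cutoff, cut at about 60% in these data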;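 note: 0% = DMSO treated cells and 100% = gossypol at 36 µM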
NR2F2 inh: blocks human COUP-TFII nuclear receptor | P24468 | HEK293T NGFI-A luciferase reporter, luminescence | inhibition, % at 8.6 µM | 370,000 tested, 0.7% active | AID 686940;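 active = inhibition above a per-plate cutoff, mean inhibition of test wells between control levels plus 3 SD, cut at about 38% in these data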;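 note: cells cotransfected with COUP-TFII expression vector driving the NGFI-A reporter; 0% = median of COUP-TF2 test wells and 100% = reporter-only cells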
NCOA3 inh: inhibits human SRC3 coactivator; HEK293 GAL4-SRC3 luciferase reporter, luminescence; inhibition, % at 3.6 µM; 360,000 tested, 0.17% active; AID 588352;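 active = inhibition above a per-campaign cutoff, the mean of all compounds plus 3 SD, cut at about 60% in these data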;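 note: 0% = DMSO-treated cells and 100% = gossypol-treated cells at 36 µM; higher means less SRC3-driven luciferase light from the GAL4 reporter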
SRC2 inh: inhibits human steroid receptor coactivator 2; AID 651957; 370,000 tested, 0.17% active; Q15596; HEK293 GAL4-SRC2 luciferase reporter, luminescence; inhibition, % at 9 µM;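 active = inhibition above the mean inhibition of all tested compounds plus 3 SD, set per campaign, cut at about 52% in these data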;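 note: 0% = DMSO treated cells and 100% = cells given Gossypol at 36 µM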
Target sequence (Q15596 whole entry, looked up, the tested form may be a part): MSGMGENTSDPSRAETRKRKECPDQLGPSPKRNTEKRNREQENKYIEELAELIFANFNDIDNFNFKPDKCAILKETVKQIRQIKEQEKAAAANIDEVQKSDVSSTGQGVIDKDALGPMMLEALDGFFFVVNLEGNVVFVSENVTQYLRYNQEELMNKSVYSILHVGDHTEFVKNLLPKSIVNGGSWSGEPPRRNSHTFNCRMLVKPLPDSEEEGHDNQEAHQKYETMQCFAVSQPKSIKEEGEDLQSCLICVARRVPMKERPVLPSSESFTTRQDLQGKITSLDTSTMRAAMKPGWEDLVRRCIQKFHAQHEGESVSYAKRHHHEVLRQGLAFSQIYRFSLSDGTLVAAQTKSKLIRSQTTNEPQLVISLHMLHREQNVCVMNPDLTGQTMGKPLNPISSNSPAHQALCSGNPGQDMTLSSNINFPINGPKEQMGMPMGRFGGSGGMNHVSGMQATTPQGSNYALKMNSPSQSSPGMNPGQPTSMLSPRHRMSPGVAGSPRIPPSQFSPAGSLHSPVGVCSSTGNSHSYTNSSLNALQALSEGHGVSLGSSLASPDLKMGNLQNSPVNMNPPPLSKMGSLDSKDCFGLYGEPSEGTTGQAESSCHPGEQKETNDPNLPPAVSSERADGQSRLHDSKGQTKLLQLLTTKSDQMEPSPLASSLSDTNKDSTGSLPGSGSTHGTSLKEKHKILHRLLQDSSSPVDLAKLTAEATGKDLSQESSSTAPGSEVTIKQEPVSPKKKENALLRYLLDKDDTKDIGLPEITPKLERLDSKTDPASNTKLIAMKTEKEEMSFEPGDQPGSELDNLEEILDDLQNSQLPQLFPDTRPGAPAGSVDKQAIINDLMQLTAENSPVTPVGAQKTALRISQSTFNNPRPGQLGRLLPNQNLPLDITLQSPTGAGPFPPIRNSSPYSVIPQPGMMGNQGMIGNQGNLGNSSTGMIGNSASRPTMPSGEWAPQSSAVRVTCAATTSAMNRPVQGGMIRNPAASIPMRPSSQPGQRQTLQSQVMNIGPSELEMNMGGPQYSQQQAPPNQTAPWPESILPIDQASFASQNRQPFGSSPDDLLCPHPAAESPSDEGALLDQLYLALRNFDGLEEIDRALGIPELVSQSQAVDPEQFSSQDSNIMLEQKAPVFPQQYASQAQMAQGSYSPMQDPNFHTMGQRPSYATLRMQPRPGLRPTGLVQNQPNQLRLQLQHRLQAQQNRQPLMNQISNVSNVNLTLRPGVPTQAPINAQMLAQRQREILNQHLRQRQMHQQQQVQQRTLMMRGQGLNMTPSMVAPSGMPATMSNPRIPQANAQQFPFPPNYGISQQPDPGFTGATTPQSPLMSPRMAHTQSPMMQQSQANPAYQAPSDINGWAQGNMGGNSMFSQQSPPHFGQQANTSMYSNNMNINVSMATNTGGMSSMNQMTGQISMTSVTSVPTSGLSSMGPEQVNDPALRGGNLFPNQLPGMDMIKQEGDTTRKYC
LRH-1 inv ag: NR5A2 inverse agonism in reporter assay; O00482; HEK293T StAR-luciferase reporter, LRH-1 transfected, 24 h; inhibition, % at 3.6 µM; 360,000 tested, 0.13% active;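 active = inhibition above the mean inhibition of all tested compounds plus 3 SD, cut at about 73% in these data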;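 note: 0% = DMSO wells and 100% = reporter-only cells lacking LRH-1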
Gli-Sufu antag: Gli-Sufu pathway antagonism. 340,000 tested, 0.74% active. AID 588413. inhibition, % at 5 µM. Sufu-KO-LIGHT fibroblasts, Gli luciferase reporter luminescence;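 active = inhibition above about 55%, limit read from the data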;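 note: 0% = DMSO-treated cells and 100% = wells with medium but no cells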
Gli antag conf: confirmation of Gli-SUFU pathway antagonists; shares compounds with Gli-Sufu antag; inhibition, % at 5 µM; 2,500 tested, 40% active; AID 602428; Sufu-KO-LIGHT cells, Gli luciferase reporter, luminescence;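 active = mean inhibition at 5 µM reaching about 45%, limit read from the data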;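 note: plate controls were DMSO-treated cells for no effect and wells lacking cells for full effect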
SufuKO cytotox: cytotoxic in Gli-SUFU antagonist counter-screen; shares compounds with Gli-Sufu antag; Sufu-KO-LIGHT cells cytotoxicity, ATP luminescence; cytotoxicity, % at 5 µM; 2,500 tested, 32% active; AID 651994;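 active = mean cytotoxicity at 5 µM above about 25%, limit read from the data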;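 note: cells exposed to compound overnight for roughly 16 to 18 hours; plate controls were DMSO wells with cells for no effect and medium without cells for full effect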
Wnt3a cs: counter-screen for Gli-SUFU antagonists: Wnt3a reporter inhibition; AID 651995; 2,500 tested, 20% active; shares compounds with Gli-Sufu antag; inhibition, % at 6.25 µM; Wnt-LIGHT cells, Wnt3a-driven luciferase reporter, luminescence;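 active = mean inhibition above about 25%, limit read from the data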
Starred values were filed as active, the others as inactive; nt = no result shown.

SMILES	SRC1 inh	NR2F2 inh	NCOA3 inh	SRC2 inh	LRH-1 inv ag	Gli-Sufu antag	Gli antag conf	SufuKO cytotox	Wnt3a cs
CCCNc1nc2c(c(=O)n(C)c(=O)n2C)n1Cc1cccc(C)c1	4	29	15	9	11	65*	59*	20	31*
CC(=O)C(C)n1c(CN(C)Cc2ccccc2)nc2c1c(=O)n(C)c(=O)n2C (stereo unspecified)	-2	23	5	-2	7	5	nt	nt	nt
COc1ccc(-n2c(SCc3nc4ccccc4[nH]3)nc3ccccc3c2=O)cc1	nt	14	nt	14	nt	nt	nt	nt	nt
COc1ccc(C(=O)C(CN2CCOCC2)c2ccccc2)cc1F (stereo unspecified)	16	-22	24	37	-14	55	17	1	19
O=C1CCC2(CCC(c3ccccc3)CC2)N1CCO (stereo unspecified)	nt	13	nt	-8	nt	nt	nt	nt	nt
CCN(CC)CCOC(=O)/C=C/c1ccccc1	3	-8	4	-37	-7	5	nt	nt	nt
CC(C)C(=O)NC(=S)/C=C1/N(C)c2ccccc2C1(C)C	-10	11	-5	-4	3	56*	57*	17	12
COc1ccc(CNCC#CC2=CCCCC2)c(OC)c1	nt	-39	nt	18	nt	nt	nt	nt	nt
CC(C)(C)c1ccc(S(=O)(=O)NCC2CCCO2)cc1 (stereo unspecified)	11	-7	-8	9	-5	62*	23	3	-38
CSc1ccc(CNCc2ccc3c(c2)OCO3)cc1	18	16	2	8	20	5	nt	nt	nt
COc1cc(CN2CCN(CCCc3ccccc3)CC2CCO)cc(OC)c1 (stereo unspecified)	-20	15	8	-25	7	17	nt	nt	nt
CCC(NC(=O)NCc1ccccc1)(C(F)(F)F)C(F)(F)F	-12	-1	10	7	-19	52	9	27*	-12
O=C(NC1CCCCN(Cc2ccc(Cl)cc2)C1=O)c1ccccc1-c1ccc(Cl)c(Cl)c1 (stereo unspecified)	nt	15	nt	-13	nt	nt	nt	nt	nt
O=C(Cc1cccs1)Nc1cccc(-c2nc3ccccc3o2)c1	-19	3	-4	7	-2	99*	20	14	-6
CCc1ccccc1NC(=O)CN(c1cccc(OC)c1)S(C)(=O)=O	16	6	2	-8	5	92*	13	6	-11
O=C(N[C@H]1CCCc2c1cnn2-c1ccc(F)cc1F)c1ccccn1	nt	-18	nt	nt	nt	nt	nt	nt	nt
O=C(NCc1ccccn1)c1ccc(Cn2cc(C(F)(F)F)ccc2=O)cc1	-16	19	1	-10	-7	62*	10	3	-15
CCOC(=O)C1(CCOc2ccccc2)CCN(Cc2ccc(OC)c(COC)c2)CC1	12	24	25	13	18	57*	21	16	-11
CC1CCCCC1NS(=O)(=O)c1ccc(S(=O)(=O)NCc2ccncc2)cc1 (stereo unspecified)	nt	nt	nt	nt	nt	67*	59*	24	20
CCC(=O)/C=C1/Sc2ccccc2N1CC	-8	-8	-1	-23	1	5	nt	nt	nt
O=C(Nc1nc(Cc2ccccc2)c(-c2ccccc2)n1Cc1ccccc1)c1ccccc1	nt	7	nt	-12	nt	nt	nt	nt	nt
O=C(NC1CCCCC1)C(c1ccco1)N(CCc1ccccc1)C(=O)C(F)(F)F (stereo unspecified)	-16	2	18	-30	-5	0	nt	nt	nt
CCN(CC)C(=O)CN(c1cc(Cl)ccc1OC)S(C)(=O)=O	-6	-1	6	-25	15	51	22	13	-5
Cc1cccc(NC(=O)Nc2c(-c3ccc(C(F)(F)F)cc3)nc3ncccn23)c1	nt	-29	nt	6	nt	nt	nt	nt	nt
CC(=O)N1CCN(C(=O)c2c(-c3ccccc3)noc2C)CC1	-1	-1	1	-47	18	59*	25	8	-13
SMILES	SRC1 inh	NR2F2 inh	NCOA3 inh	SRC2 inh	LRH-1 inv ag	Gli-Sufu antag	Gli antag conf	SufuKO cytotox	Wnt3a cs
Cc1ccc(C(=O)NC(=S)/C=C2\N(C)c3ccccc3C2(C)C)cc1	8	7	14	31	16	77*	27	12	-10
O=C(Cc1c(F)cccc1Cl)OCC(=O)c1ccc[nH]1	-27	-29	-37	-6	-16	56*	13	7	-10
Cc1cc(=O)n2nc(N3CCCC(C(=O)NCCCN4CC(C)CC(C)C4)C3)sc2n1 (stereo unspecified)	-11	0	12	-1	-6	60*	22	12	-5
CN(CC(=O)Nc1ccc(F)cc1)C(=O)COC(=O)c1cc(Br)c(Br)s1	-6	10	8	-2	-14	65*	9	-13	-6
Cc1ccccc1CN1CCc2c(OCC(=O)N3CCCc4ccccc43)cccc2C1=O	7	7	2	9	21	8	nt	nt	nt
C/C(=N\NC(=O)C1COc2ccccc2O1)c1ccccn1 (stereo unspecified)	3	22	35	-20	22	89*	73*	44*	53*
COc1ccc(N=Nc2cc(C)ccc2O)cc1	-151	-53	-66	-67	-140	-75	nt	nt	nt
CSc1ccc(-c2csc(N3CCC(C(N)=O)CC3)n2)cc1	nt	-15	nt	nt	nt	nt	nt	nt	nt
CC[N+](C)(CC)CCC(c1ccccc1)C1CCCCC1 (stereo unspecified)	-16	8	0	16	-16	56*	50*	18	-19
Cc1ccc(-c2cc(C(=O)NN=Cc3c(O)ccc4ccccc34)[nH]n2)cc1C	nt	-27	nt	29	nt	nt	nt	nt	nt
CC1CCN(Cc2c(C(=O)N3CCc4ccccc4C3)nc3ccc(Cl)cn23)CC1	-20	20	-13	-5	0	51	21	33*	-43
NC(=O)c1ccc(N=Nc2c(-c3ccccc3)[nH]n(-c3ccccc3)c2=O)cc1	nt	-10	nt	15	nt	nt	nt	nt	nt
Cc1ccc(-c2c[n+](Cc3ccc(Cl)c(Cl)c3)c3n2CCC3)cc1	23	19	54	18	28	85*	80*	26*	-14
COc1ccc(Cn2cc(CN3[C@@H](CC(C)C)COc4cccc(F)c4S3(=O)=O)nn2)cc1	nt	-8	nt	-7	nt	nt	nt	nt	nt
S=C(Nc1ccccc1)N1CCC(Cc2ccccc2)CC1	2	2	-21	4	-11	53	66*	27*	22

High-throughput results (PubChem BioAssay)
